ChEMBL document CHEMBL3988442, “University of Dundee, Small-Polar-MMV Screening Library” (2021)

Experiments:
[1] = biological target: T1, Aspartate--tRNA(Asp/Asn) ligase (Mycobacterium tuberculosis (strain ATCC 25618 / H37Rv)) (UniProt P9WFW3); assay: Assay for Asp RNA synthetase-1 from Mycobacterium tuberculosis; format: functional; design: scale not given: direction of the effect not stated beside the values; conditions: 30 µM; further: in the data most compounds retested in dose-response had high values
T1 sequence (whole entry): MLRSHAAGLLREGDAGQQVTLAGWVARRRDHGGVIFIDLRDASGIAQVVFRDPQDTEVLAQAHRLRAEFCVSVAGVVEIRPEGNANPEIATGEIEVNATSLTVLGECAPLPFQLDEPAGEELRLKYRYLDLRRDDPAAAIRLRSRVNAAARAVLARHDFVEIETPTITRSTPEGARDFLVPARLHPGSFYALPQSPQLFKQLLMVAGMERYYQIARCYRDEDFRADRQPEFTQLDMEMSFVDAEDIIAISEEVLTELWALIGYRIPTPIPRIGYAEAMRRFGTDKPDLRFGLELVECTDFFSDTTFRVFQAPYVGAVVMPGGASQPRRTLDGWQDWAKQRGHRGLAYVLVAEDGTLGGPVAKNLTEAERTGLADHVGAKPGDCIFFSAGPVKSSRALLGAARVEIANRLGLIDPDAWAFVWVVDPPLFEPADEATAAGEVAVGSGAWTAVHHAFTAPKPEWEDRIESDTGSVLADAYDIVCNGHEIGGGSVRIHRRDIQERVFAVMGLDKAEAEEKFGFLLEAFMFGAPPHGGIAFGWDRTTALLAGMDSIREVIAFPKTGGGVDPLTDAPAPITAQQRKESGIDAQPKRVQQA

[2] = biological target: Shiga toxin 2 (Escherichia coli O157:H7) (UniProt P09385+P09386); assay: E. coli 0.157:H7 Shiga Toxin SOP - stx2 screening assay; format: functional; design: scale not given: direction of the effect not stated beside the values; conditions: 30 µM

SMILES	Percent Effect [1]	Percent Effect [2]
CCn1c(C)nnc1CN(C)C1CCN(CCc2ccncc2)C1 (stereo unspecified)	2.19%	13.6%
CCc1c(C)sc(NC(=O)CN2CCN(CC)CC2)c1C(=O)OC	-1.36%	-31.3%
COc1ncccc1NC(=O)C1CCN(S(C)(=O)=O)CC1	-1.61%	-91.6%
Cc1cccnc1NC(=O)CSc1ccc2c(c1)OCCO2	0.668%	-4.11%
Cc1noc(C)c1CN1CC[C@@H](OCC2CC2)[C@@H](Cc2ccccc2)C1	0.779%	16%
CNc1nc(C(=O)N2CCCC(c3nccn3CC3CCC3)C2)cs1 (stereo unspecified)	10.9%	2.21%
O=C(NCCc1cccnc1)N1CCCC1c1ccsc1 (stereo unspecified)	-2.72%	1.93%
COc1cc(N2CC[C@H](O)[C@@H]2Cc2cnn(C)c2)ncn1	-4.05%	-1.67%
Cc1cccc(CN2C(=O)CC[C@@H]3[C@H]2CCN3Cc2ccc(C)s2)n1	7.52%	-11.3%
CCc1cnc(CN(C(C)=O)C2CCN(CCc3cnn(C)c3)C2)o1 (stereo unspecified)	-5.68%	20.4%
COc1cc(C)nc(N2CCN(C(=O)CNC(C)(C)C)CC2)n1	-2.1%	-32.2%
Cc1cc(NC(=O)CN(C)C2CCCN(c3cccnn3)C2)n(C)n1 (stereo unspecified)	5.7%	30.1%
Cn1cccc1C(=O)N1CCc2ncnc(N3CCCC3)c2CC1	-0.927%	-8.7%
CCC1CN(C(=O)c2ccc(=O)[nH]c2)CCC(=O)N1Cc1ccccc1 (stereo unspecified)	-4.62%	5.03%
CNC(=O)NC(=O)Cn1cc(-c2ccccc2)cn1	-2.46%	5.7%
CC(C)c1ccc(OCn2ccc(C(=O)N3CCCC3)n2)cc1	5.38%	-13.8%
O=C(c1ccnnc1)N1C[C@H](Oc2cccnc2)[C@H]2OCCC[C@H]21	2.1%	3.62%
CO[C@H]1CCN(C(=O)Cc2ccccn2)[C@H]1Cc1ccncc1	3.54%	-1.46%
